Source: the supplement of paper PMC11732987, “Enantioselective OTUD7B fragment discovery through chemoproteomics screening and high-throughput optimisation” (Communications Chemistry, 2025)

Legend:
Assay in all cases: log2 ratio of Biotin-Ahx-Ub-VS probe labelling (fragment/DMSO); higher = less target engagement (more negative = stronger competition), active = hit call of the paper (q ≤ 0.05, log2 ratio ≤ -1)
Details in all cases: compound concentration: 200 uM; treatment time: 3 h
[1] = biological target: USP34 (UniProt Q70CQ2)
In short: (§1)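 HEK293T lysate (495 µg per sample, in Tris/CHAPS/IGEPAL buffer with protease inhibitors) was exposed in triplicate for 3 h to fragment at 200 µM or to vehicle, then to Biotin-Ahx-Ub-VS at 0.5 µM final for 1 h. Labelled DUBs were enriched on NeutrAvidin, digested with LysC and trypsin, and analysed by diaPASEF LC-MS/MS. Spectronaut label-free quantities were normalised to the global median, and values are average log2 ratios of fragment over vehicle from an unpaired t-test. Only proteins with ≥2 unique peptides were used.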

[2] = biological target: T1, USP36 (UniProt Q9P275)
T1 sequence (whole entry): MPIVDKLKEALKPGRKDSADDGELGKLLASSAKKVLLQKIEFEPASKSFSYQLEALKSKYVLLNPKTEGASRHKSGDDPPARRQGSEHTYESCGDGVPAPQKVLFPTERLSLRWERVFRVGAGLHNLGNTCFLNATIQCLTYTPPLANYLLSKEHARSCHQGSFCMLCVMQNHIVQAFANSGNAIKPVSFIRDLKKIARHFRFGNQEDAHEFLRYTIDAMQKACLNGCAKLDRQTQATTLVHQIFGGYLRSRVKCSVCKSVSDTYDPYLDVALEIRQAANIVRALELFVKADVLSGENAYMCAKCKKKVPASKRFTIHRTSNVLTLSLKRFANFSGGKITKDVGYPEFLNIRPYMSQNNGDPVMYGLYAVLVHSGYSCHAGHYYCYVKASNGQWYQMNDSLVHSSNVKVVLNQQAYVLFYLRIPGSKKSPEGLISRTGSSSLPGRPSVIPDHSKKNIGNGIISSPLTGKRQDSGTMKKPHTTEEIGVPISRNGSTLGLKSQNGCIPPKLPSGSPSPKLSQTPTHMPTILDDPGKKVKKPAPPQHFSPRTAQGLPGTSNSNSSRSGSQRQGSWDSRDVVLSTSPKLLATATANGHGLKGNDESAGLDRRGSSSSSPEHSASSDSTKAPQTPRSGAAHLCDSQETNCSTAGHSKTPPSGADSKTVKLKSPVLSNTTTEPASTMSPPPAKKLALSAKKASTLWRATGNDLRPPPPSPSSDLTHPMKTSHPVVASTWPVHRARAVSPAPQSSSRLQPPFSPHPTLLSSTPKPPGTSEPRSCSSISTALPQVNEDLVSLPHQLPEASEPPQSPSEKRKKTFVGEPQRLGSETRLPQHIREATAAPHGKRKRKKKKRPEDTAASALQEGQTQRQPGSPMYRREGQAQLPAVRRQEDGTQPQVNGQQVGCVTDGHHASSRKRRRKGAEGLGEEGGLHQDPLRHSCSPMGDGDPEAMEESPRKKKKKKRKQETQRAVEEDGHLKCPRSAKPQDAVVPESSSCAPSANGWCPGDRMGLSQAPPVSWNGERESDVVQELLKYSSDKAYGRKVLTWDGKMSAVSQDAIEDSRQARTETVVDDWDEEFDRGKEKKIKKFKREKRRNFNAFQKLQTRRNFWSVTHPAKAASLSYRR
In short: as §1

[3] = biological target: T2, USP38 (UniProt Q8NB14)
T2 sequence (whole entry): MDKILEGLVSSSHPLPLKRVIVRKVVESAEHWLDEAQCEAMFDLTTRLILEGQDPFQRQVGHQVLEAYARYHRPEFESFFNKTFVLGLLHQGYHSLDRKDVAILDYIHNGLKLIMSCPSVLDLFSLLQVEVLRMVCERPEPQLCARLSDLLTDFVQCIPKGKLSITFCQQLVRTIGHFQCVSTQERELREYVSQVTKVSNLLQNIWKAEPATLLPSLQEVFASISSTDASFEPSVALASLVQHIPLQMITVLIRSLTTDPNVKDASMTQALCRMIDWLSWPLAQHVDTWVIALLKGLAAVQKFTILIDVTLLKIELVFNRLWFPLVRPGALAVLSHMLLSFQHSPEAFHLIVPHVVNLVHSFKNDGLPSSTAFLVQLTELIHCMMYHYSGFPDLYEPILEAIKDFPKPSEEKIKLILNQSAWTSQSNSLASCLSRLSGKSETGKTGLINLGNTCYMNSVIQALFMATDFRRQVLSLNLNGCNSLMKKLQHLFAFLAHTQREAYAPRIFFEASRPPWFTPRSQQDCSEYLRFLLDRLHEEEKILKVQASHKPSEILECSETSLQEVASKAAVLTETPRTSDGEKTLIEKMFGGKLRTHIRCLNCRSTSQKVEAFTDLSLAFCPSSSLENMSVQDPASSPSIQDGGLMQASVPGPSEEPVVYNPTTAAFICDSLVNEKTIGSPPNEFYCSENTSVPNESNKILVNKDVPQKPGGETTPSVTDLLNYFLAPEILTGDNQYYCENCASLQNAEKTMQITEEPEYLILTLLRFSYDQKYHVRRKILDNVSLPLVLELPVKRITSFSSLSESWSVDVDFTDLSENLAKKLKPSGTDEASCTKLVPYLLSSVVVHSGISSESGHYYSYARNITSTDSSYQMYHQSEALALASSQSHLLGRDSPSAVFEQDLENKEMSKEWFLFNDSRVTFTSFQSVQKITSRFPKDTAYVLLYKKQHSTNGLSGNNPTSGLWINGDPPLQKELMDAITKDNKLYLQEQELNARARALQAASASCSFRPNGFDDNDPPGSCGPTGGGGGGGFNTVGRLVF
In short: as §1

[4] = biological target: T3, USP39 (UniProt Q53GS9)
T3 sequence (whole entry): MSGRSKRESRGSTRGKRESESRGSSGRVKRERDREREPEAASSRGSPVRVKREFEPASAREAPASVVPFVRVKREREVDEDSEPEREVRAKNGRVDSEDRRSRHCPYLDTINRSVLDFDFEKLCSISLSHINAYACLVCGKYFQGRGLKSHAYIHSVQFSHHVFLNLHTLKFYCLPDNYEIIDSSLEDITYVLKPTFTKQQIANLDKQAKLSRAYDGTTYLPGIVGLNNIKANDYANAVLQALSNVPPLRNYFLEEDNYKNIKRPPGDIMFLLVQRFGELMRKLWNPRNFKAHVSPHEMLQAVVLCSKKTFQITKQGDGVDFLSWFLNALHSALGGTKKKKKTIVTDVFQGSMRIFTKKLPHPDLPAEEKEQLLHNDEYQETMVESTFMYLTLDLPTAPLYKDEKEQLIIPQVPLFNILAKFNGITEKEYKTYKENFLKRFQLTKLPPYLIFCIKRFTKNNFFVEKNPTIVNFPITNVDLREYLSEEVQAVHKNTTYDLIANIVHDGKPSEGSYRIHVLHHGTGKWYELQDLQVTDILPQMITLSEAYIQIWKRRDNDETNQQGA
In short: as §1

[5] = biological target: T4, USP4 (UniProt Q13107)
T4 sequence (whole entry): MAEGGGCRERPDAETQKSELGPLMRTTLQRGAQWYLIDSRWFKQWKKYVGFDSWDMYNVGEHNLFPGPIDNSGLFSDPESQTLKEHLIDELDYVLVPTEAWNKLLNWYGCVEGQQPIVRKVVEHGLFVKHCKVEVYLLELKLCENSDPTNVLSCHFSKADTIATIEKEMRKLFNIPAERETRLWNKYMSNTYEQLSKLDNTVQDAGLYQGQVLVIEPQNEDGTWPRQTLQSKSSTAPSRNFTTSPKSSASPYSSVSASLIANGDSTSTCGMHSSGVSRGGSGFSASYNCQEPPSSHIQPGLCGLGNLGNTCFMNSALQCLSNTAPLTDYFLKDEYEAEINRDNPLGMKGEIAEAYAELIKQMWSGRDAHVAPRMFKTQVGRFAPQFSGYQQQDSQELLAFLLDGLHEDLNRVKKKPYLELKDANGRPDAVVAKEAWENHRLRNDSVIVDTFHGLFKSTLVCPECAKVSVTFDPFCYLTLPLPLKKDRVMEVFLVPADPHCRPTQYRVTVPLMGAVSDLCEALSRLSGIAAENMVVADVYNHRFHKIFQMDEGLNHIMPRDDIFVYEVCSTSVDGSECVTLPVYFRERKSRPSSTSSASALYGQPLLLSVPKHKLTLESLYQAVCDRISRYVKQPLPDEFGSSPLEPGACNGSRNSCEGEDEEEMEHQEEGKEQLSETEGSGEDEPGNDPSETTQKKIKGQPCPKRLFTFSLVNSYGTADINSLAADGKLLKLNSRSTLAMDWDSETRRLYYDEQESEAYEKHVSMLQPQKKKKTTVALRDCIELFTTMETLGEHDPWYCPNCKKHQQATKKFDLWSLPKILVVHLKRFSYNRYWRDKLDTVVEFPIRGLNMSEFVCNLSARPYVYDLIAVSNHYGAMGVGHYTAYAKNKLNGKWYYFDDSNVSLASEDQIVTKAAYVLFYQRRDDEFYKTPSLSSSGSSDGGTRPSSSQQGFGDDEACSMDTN
In short: as §1

Measured: log2 ratio of Biotin-Ahx-Ub-VS probe labelling

Sequence of USP34 (Q70CQ2 whole entry, the tested form may be a part): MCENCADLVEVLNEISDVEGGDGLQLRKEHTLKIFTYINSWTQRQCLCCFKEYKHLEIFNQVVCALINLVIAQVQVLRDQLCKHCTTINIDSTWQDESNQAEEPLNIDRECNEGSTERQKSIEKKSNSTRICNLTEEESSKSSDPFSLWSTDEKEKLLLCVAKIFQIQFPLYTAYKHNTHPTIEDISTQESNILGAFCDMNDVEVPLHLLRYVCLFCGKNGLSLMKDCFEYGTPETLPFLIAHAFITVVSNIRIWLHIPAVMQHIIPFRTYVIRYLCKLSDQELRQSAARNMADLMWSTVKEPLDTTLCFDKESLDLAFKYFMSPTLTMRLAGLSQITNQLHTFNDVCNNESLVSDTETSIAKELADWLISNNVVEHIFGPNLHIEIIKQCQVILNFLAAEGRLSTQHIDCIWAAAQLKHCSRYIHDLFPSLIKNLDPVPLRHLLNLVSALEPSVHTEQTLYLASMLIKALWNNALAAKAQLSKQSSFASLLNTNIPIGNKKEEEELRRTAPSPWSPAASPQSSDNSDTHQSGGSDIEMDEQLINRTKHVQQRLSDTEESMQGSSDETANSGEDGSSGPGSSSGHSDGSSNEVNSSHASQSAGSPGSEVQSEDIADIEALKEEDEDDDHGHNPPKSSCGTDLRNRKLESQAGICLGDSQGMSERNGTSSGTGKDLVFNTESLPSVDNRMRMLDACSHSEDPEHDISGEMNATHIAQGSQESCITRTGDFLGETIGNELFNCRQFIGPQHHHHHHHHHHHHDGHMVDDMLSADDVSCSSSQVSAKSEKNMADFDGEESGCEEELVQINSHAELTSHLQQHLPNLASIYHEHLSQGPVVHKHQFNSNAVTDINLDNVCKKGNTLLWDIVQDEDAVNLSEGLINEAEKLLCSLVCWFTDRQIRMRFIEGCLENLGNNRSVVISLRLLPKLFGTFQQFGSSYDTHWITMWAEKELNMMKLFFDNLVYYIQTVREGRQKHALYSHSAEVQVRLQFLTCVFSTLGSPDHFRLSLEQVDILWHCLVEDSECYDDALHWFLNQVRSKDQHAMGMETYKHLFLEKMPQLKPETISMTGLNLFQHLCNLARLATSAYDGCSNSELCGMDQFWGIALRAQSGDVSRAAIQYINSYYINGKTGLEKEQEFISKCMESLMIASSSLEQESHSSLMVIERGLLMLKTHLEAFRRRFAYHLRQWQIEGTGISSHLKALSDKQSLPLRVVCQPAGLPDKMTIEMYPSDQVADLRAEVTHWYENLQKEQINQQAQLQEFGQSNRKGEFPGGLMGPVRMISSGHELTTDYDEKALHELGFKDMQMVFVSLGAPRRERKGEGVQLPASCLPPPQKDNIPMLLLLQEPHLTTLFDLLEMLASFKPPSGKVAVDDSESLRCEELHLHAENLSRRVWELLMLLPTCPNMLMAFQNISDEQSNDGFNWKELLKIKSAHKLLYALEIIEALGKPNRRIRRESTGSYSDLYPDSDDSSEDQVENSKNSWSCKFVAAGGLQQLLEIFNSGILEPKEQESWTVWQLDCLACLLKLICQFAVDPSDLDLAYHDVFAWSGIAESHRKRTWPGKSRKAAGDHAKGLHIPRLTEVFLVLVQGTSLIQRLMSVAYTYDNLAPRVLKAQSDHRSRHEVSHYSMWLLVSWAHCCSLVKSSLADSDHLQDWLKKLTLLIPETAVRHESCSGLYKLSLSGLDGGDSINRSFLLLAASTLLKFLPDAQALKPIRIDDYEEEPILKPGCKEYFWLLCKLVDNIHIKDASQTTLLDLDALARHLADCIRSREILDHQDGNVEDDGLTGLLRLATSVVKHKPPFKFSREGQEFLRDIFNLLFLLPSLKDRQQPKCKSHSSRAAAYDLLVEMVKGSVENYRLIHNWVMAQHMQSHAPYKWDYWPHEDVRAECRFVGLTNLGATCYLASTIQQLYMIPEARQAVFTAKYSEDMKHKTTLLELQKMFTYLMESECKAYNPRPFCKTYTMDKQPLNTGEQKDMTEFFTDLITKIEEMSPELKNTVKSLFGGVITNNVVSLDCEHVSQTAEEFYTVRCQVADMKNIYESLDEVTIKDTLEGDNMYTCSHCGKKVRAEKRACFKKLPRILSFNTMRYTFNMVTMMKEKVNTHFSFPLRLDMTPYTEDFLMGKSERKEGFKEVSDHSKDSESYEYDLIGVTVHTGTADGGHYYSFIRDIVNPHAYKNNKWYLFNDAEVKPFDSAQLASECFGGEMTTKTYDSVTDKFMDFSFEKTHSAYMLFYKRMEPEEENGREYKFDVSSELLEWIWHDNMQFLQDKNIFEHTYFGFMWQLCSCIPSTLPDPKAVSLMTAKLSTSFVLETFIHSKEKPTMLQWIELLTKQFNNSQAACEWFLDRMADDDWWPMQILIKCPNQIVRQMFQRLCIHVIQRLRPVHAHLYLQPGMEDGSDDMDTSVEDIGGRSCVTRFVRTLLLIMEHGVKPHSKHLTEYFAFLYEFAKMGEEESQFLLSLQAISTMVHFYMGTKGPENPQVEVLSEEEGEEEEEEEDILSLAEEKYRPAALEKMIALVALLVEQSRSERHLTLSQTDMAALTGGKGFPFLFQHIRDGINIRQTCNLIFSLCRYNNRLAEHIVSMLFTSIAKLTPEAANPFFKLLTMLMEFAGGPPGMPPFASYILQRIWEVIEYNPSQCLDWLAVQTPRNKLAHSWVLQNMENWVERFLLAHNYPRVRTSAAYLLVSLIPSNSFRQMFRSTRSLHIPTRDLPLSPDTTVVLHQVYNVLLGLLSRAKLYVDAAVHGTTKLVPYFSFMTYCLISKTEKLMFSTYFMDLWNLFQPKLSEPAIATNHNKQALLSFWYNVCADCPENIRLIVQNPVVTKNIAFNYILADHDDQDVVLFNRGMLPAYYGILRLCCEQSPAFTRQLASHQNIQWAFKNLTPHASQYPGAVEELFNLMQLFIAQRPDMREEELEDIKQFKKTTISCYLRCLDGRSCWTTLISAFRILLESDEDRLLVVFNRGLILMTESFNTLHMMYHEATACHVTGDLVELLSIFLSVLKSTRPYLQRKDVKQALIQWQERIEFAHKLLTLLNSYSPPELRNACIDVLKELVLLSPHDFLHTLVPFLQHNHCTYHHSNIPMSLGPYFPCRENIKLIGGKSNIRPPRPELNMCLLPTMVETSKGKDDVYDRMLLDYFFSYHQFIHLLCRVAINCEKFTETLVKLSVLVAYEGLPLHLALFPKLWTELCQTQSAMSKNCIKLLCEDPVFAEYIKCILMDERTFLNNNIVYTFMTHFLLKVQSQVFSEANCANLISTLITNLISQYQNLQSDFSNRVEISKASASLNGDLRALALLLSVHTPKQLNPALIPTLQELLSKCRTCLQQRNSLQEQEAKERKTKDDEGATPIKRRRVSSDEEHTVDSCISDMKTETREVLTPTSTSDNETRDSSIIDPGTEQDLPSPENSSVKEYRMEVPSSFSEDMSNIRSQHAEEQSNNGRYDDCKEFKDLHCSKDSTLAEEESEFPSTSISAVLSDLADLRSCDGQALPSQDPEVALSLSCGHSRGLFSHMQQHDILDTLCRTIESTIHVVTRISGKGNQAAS

Cc1nc(CN2CCCN(C(=O)CCl)CC2)no1.Cl
inactive: [1] 0.0178 | [2] -0.0476 | [3] 0.0657 | [4] -0.161 | [5] 0.31
